From PubChem
Shown are actives, neighbours in structure and some others; about 2.9% of the full set was active somewhere.
EPAC1 agonist: human EPAC1 agonism, validation | EPAC1 Rap1b BODIPY-GDP exchange, fluorescence | 1% of 16,000 active | AID 1645883 | O95398 | Potency, µM, most hits filed as activators; also: nearly all actives have a fitted effect of over 70% in size
Target sequence (O95398 whole entry, looked up): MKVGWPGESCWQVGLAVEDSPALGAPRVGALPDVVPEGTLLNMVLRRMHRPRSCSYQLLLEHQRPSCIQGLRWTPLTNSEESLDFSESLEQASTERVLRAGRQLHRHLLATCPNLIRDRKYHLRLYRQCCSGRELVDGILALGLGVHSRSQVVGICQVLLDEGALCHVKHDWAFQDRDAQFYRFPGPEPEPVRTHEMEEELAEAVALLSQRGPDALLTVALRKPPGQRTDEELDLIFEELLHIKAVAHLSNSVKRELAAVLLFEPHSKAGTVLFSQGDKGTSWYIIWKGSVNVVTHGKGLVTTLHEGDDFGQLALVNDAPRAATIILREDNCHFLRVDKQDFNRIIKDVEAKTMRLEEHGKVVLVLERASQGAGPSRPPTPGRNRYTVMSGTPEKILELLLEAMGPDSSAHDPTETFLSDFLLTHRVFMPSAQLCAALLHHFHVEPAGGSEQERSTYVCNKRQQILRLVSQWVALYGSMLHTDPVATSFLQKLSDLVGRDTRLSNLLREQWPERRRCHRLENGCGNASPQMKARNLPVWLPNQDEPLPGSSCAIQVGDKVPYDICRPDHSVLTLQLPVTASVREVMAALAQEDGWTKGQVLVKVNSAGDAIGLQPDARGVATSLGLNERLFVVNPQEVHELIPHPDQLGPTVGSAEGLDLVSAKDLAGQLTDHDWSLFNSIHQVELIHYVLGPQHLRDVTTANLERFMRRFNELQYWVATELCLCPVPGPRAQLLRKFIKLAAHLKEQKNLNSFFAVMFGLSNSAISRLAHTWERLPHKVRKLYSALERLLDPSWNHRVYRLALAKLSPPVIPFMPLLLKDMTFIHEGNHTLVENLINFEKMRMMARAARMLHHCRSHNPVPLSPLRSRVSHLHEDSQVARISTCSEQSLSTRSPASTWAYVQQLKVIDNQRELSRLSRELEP
EPAC2 antag: human EPAC2 antagonism, validation | Potency, µM (series often up to 112 µM), most hits filed as inhibitors | EPAC2 Rap1B BODIPY-GDP exchange, fluorescence | 1.7% of 16,000 active | AID 1645886 | Q8WZA2; also: nearly all actives have a fitted effect of over 40% in size
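Normalized against a 6.5 mM cAMP agonist control, compounds were tested on 100 nM EPAC2 exchanging Rap1B-bound BODIPY-GDP (250 nM) for 50 uM GDP. Fluorescence drop (ex 480, em 540 nm) was tracked at room temperature over 30 min at 5-min intervals.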
Of the large screens only hits and unclear results are named; the others gave an inactive call; ! = a repeat was not active. Calls follow the shape of the dose curve; as a rule, active = well fitted curve in the direction sought with a large enough effect; inconclusive = small, poorly fitted or top-dose-only effect, or another doubt; inactive = no such curve, though single readings can be large; an effect the other way counts as inactive or inconclusive.

O=C(c1cccc(F)c1)N1CCC2(CCCN(c3cccc(-c4ccccc4)c3)C2)CC1	EPAC1 agonist 100µM
COc1ccc(C(=O)CC(=O)c2ccc(C(C)(C)C)cc2)cc1	none
CC1(C)S[C@@H]2[C@H](NC(=O)[C@H](N)c3ccccc3)C(=O)N2[C@H]1C(=O)OCOC(=O)[C@@H]1N2C(=O)C[C@H]2S(=O)(=O)C1(C)C	none
C#C[C@]1(OC(C)=O)CCC2C3CCC4=CC(=O)CCC4C3CC[C@]21C (some centres undefined)	EPAC2 antag 79.4µM
COc1ccc(C[C@@H](C)NC[C@H](O)c2ccc(O)c(NC=O)c2)cc1	none
CC(C)=CCc1c2c(c3occ(-c4ccc(O)c(O)c4)c(=O)c3c1O)C=CC(C)(C)O2	EPAC2 antag 25.1µM
O=S(=O)(O)Oc1ccc(C(c2ccc(OS(=O)(=O)O)cc2)c2ccccn2)cc1	none
CC(C)C(=O)OCC(=O)[C@@]12O[C@H](C3CCCCC3)O[C@@H]1C[C@H]1[C@@H]3CCC4=CC(=O)C=C[C@]4(C)[C@H]3[C@@H](O)C[C@@]12C	none
C=C1CCC(O)C/C1=C\C=C1/CCCC2(C)C1CCC2C(C)/C=C/C(C)C(C)C (centres undefined)	EPAC2 antag 50µM
COc1ccccc1C1CN(Cc2cccc(C)n2)Cc2ccccc2O1 (centres undefined)	EPAC2 antag inconclusive
CCCCCCCN(c1ccccc1)C1C[C@H]2CCCC(=O)N3CC[C@@H](C1)[C@@H]23 (some centres undefined)	EPAC2 antag inconclusive
COc1cccc(Nc2ncc3nc(-c4ccc(F)cc4)c(=O)n(C)c3n2)c1	none
CO/N=C(\C(=O)N[C@@H]1C(=O)N2C(C(=O)O)=C(CSC(=O)c3ccco3)CS[C@H]12)c1csc(N)n1	none
O=C(c1cccc(F)c1)N1CCC2(CC1)CCN(c1cccc(-c3ccccc3)c1)CC2	none
C#C[C@]1(OC(C)=O)CC[C@H]2[C@@H]3CCC4=C[C@@H](OC(C)=O)CC[C@@H]4[C@H]3CC[C@@]21C	EPAC1 agonist 44.7µM!, EPAC2 antag inconclusive
O=C(c1csnn1)N1CCC2(CC1)CN(c1ccccc1)C2	none
O=S1(=O)CCOC[C@H](CC2CCCCC2)N1Cc1cccc(C(F)(F)F)c1	EPAC2 antag 18µM
COc1ccc(S[C@@H]2C[C@@H](C(=O)Nc3ccc4nccnc4c3)N(C3Cc4ccccc4C3)C2)cc1	none
O=C1CCC[C@@H]2CC(N(Cc3cc4ccccc4s3)c3ccccc3)C[C@@H]3CCN1[C@H]23 (some centres undefined)	EPAC1 agonist 100µM
COc1ccc(C(Cl)=C(c2ccc(OC)cc2)c2ccc(OC)cc2)cc1	EPAC1 agonist inconclusive, EPAC2 antag 3.2µM!
CC(=O)c1ccc2oc3ccccc3c(=O)c2c1	none
CN(C)c1ncc2nc(-c3ccc(F)cc3)c(=O)n(Cc3cccs3)c2n1	none
COc1ccccc1-c1oc2ccccc2c(=O)c1OC	EPAC2 antag inconclusive
COc1cccc(Nc2ncc3nc(-c4cc(F)cc(F)c4)c(=O)n(CCC#N)c3n2)c1	EPAC1 agonist 112µM, EPAC2 antag inconclusive
CC(=O)O[C@H]1C[C@@H]2CC[C@@H]3[C@H](CC[C@@]4(C)[C@H]3C[C@H](N3CC[N+](C)(C)CC3)[C@@H]4OC(C)=O)[C@@]2(C)C[C@@H]1N1CC[N+](C)(C)CC1	none
CCC(C)[C@H]1O[C@]2(C=C[C@@H]1C)C[C@@H]1C[C@@H](C/C=C(\C)[C@@H](O[C@H]3C[C@H](OC)[C@@H](O[C@H]4C[C@H](OC)[C@H](NC(C)=O)[C@H](C)O4)[C@H](C)O3)[C@@H](C)/C=C/C=C3\CO[C@@H]4[C@H](O)C(C)=C[C@@H](C(=O)O1)[C@]34O)O2 (some centres undefined)	none
Cc1nc2ccccn2c(=O)c1CCN1CCC(C(=O)c2ccc(F)cc2)CC1	none
CC(C)(Sc1ccc(CCN(CCCCC2CCCCC2)C(=O)NC2CCCCC2)cc1)C(=O)O	EPAC2 antag 44.7µM!
Cc1ccc(F)cc1S(=O)(=O)NCc1nc(N2CCCC2)c2cccc(C)c2n1	none
Cc1cc(N(C)C)c(C)cc1/C=C/c1ccnc2ccccc12	EPAC1 agonist 112µM
Cc1oc(-c2ccccc2NC(=O)C2CCC2)nc1CNC(=O)c1cccc(C(F)(F)F)c1	none
O=c1cc(O)cc(/C=C/c2ccc(O)c(O)c2)o1	none
NC(=O)[C@@H]1C[C@]2(NC(=O)NC2=O)c2cc(F)ccc2O1	none
CCN(CC)c1ccccc1/C=C/[n+]1ccc(CCCCI)c2ccccc21	EPAC2 antag 56.2µM
COc1c(-c2ccccc2)oc2c(ccc3occc32)c1=O	EPAC1 agonist inconclusive, EPAC2 antag 4.47µM
O=C(NC(c1cccnc1)C(F)(F)F)c1cnn(-c2nccc(-c3cccs3)n2)c1C1CC1 (centres undefined)	none
CN(C)c1ncc2nc(CCc3ccccc3)c(=O)n(Cc3cccs3)c2n1	EPAC1 agonist 112µM
O=C[C@H](O)[C@@H](O)[C@@H](O)[C@H](O)CO	none
c1ccc(-c2ccc(C(c3ccccc3)n3ccnc3)cc2)cc1 (centres undefined)	EPAC1 agonist inconclusive, EPAC2 antag 50µM
C=C1C(=O)O[C@H]2[C@H]1CC/C(C)=C\CC[C@@]1(C)O[C@@H]21	none
Cc1c(N)nc(C(CC(N)=O)NCC(N)C(N)=O)nc1C(=O)NC(C(=O)NC(C)C(O)C(C)C(=O)NC(C(=O)NCCc1nc(-c2nc(C(=O)NCCCN[C@@H](C)c3ccccc3)cs2)cs1)C(C)O)C(O[C@@H]1O[C@@H](CO)[C@@H](O)[C@H](O)[C@@H]1O[C@H]1O[C@H](CO)[C@@H](O)[C@H](OC(N)=O)[C@@H]1O)c1cnc[nH]1 (some centres undefined)	none
O=c1c(-c2cc(F)cc(F)c2)nc2cncnc2n1Cc1ccccc1Cl	EPAC1 agonist inconclusive
CC(C)N1CCN(c2ccc(OC[C@H]3CO[C@](Cn4cncn4)(c4ccc(Cl)cc4Cl)O3)cc2)CC1	none
Oc1cc(-c2nc3ccccc3s2)cc2c1OCCN(Cc1cn[nH]c1-c1ccc(Cl)cc1)C2	none
CC(C)CN(C[C@@H](O)[C@H](Cc1ccccc1)NC(=O)O[C@@H]1CCOC1)S(=O)(=O)c1ccc(N)cc1	none
O=C(CO)[C@@H](O)[C@H](O)[C@@H](O)C(=O)O	none
CC(=O)Oc1ccc2c(c1)CC[C@@H]1[C@@H]2CC[C@]2(C)[C@@H](O)CC[C@@H]12	EPAC1 agonist 28.2µM
COc1ccc(C(=O)NCC2Cc3cccc(-c4cncnc4)c3O2)c(OC)c1OC (centres undefined)	none
CCN1\C(=C/C=C/C=C/c2sc3ccccc3[n+]2CC)Sc2ccccc21	EPAC2 antag inconclusive
COc1cccc(-c2nc3cc4c(cc3cc2CN(C(=O)c2cc(C)nn2C)C2CC2)CCC4)c1OC	EPAC2 antag inconclusive
COc1ccc(-c2nc3cnc(Nc4cccc(OC)c4)nc3n(CCC#N)c2=O)cc1	EPAC1 agonist 100µM
COC(=O)C1=C(C)NC(C)=C([N+](=O)[O-])C1c1ccccc1C(F)(F)F (centres undefined)	EPAC2 antag 40µM!
CC1=C(C(=O)OC(C)C)[C@@H](c2cccc3nonc23)C([N+](=O)[O-])=C(C)N1	none
O=c1c(O)c(-c2cccc(O)c2)oc2ccccc12	none
O=C1CC(c2ccc(O)cc2)Oc2ccccc21 (centres undefined)	EPAC2 antag inconclusive
CC(C)[C@@H]1CC[C@@H](C)C[C@H]1OC(=O)c1ccccc1O	none
C#C[C@]1(O)CC[C@H]2[C@@H]3CCc4cc(O)ccc4[C@H]3CC[C@@]21C	none
CC(=O)Oc1ccc2c(c1)CCC1C2CC[C@]2(C)C(OC(C)=O)CCC12 (some centres undefined)	EPAC1 agonist inconclusive
